# Screening results as filed in PubChem BioAssay.
# cardiac RTF act: cardiac RTF calcium sensitivity activators, primary screen, biochemical, IANBD-TnC fluorescence, EC20 calcium. IANBD-labeled TnC RTF fluorescence at EC20 calcium; 0% EC20 calcium, 100% full calcium. Troponin I, cardiac muscle (Homo sapiens) + Troponin T, cardiac muscle (Homo sapiens) + …. activation, % at 7.2 µM. hit rate 0.24% among 340,000;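 active means activation above the mean over all tested compounds plus 3 SD, cut at about 30% in these data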;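 further: rise in fluorescence read as greater calcium sensitivity of cardiac thin filaments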
# Cardiac RTF inh: cardiac RTF calcium sensitivity inhibitors, primary screen, biochemical, IANBD-TnC fluorescence, EC70 calcium. IANBD-labeled cardiac RTF, Ca2+ fluorescence. inhibition, % at 7.15 µM. hit rate 0.12% among 340,000. AID 493244, 2011;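 active means inhibition above the mean inhibition of all tested compounds plus 3 SD, cut at about 17% in these data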;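 further: assay run at fixed EC70 calcium of 1.6 mM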
# LANA DNA inh: inhibitors of KSHV C-LANA binding to DNA, primary screen, biochemical, fluorescence polarization, FAM-LBS DNA, MBP-C-LANA, single point | Kaposi's sarcoma herpesvirus LANA C-terminal domain (residues 932-1162) DNA binding | inhibition, % at 9 µM | hit rate 0.078% among 340,000;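 active means highest replicate inhibition at or above 60% at 9 µM, even if other replicates fall short; inactive means all replicates below 60% inhibition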;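 further: 0% = neutral control wells and 100% = 4 µM acridine orange control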
# Keap1-Nrf2 PPI: Keap1-Nrf2 protein-protein interaction inhibitors, primary screen, biochemical, fluorescence polarization, single point; Kelch-like ECH-associated protein 1 (Homo sapiens), Q14145; Keap1 Kelch-Nrf2 peptide fluorescence polarization, 1536-well; inhibition, % at 9.4 µM; hit rate 0.15% among 340,000; AID 504523, 2011; in the data active means inhibition above about 12%;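 further: human Keap1 Kelch domain with fluorescein labeled Nrf2 9mer peptide probe; 0% = neutral control wells and 100% = peptide positive control; higher means more block of Keap1 binding to Nrf2 peptide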
# LANA-H2A inh: blockers of LANA interaction with H2A/H2B – biochemical, FP readout, HTS, primary screen; Protein LANA1 (Human herpesvirus 8 type P (isolate GK18)), Q9QR71; cell-free LANA-H2A/H2B peptide, fluorescence polarization; inhibition, % (no concentration beside the values); hit rate 0.6% among 320,000; AID 2629, 2010; in the data active means inhibition mostly above about 10%, no sharp cut-off; inactive means mostly below about 6.7%
# * marks the source's active call; other numbers are inactive results; / = no result shown; + = active, no number. This is a sample that favours compounds with a hit; in the whole collection about 0.98% have one here.
SMILES,cardiac RTF act,Cardiac RTF inh,LANA DNA inh,Keap1-Nrf2 PPI,LANA-H2A inh
CCN(CC)C(=O)c1cccc(NC(=O)C2=COCCO2)c1,-3,-4,-8,2,18*
O=C(O)c1ccc(NS(=O)(=O)c2ccc3c(c2)OCCCO3)cc1,0,3,-2,-3,2
OC[C@@H]1CCCN1Cc1cn(-c2ccccc2)nc1-c1ccc2c(c1)OCO2,0,-13,5,-4,1
COc1cc2c(cc1OC)C(SC)=NC1(CCCC1)C2,-3,-15,0,-2,1
Cc1ccc(O)c(-c2cc(C(=O)Nc3ccc(S(=O)(=O)Nc4nccc(C)n4)cc3)[nH]n2)c1,0,-9,0,-2,78*
CCN(CC)c1ccc(/C=C(/C#N)C(=O)NC(C)C)o1,72*,-81,-43,-169,-54
COc1ccc(COc2cc(-c3cccc(OC)c3)nc3ccc(NC(=O)c4ccc(C)cc4)cc23)cc1,33*,2,2,-4,-1
COCCn1c(SCC(=O)N2CCCc3ccccc32)nc2c(c1=O)SC(C)C2 (stereo not given),-2,-13,3,-3,-1
CC(Oc1ccc(Cl)cc1)C(=O)Nc1nccs1 (stereo not given),-2,3,1,0,21*
CC1(C)C(c2cccs2)=[N+]([O-])C2(CCCCC/C2=N\O)N1O (stereo not given),-1,-5,-1,1,13*
CC(C)N(C)CCOC(=O)/C=C/c1ccccc1,3,0,0,-2,+
CC(C)Cc1ccc(CN2CCCC(NC(=O)c3cccc(-n4cnnc4)c3)C2)cc1 (stereo not given),-9,-6,0,-6,53*
CCOC(=O)N1CCC(NS(=O)(=O)c2ccc(C#N)cc2)CC1,/,/,0,0,-1
CCCCN(C)C(=O)c1ccc(CS(=O)(=O)c2ccccc2C)o1,0,2,-1,-3,2
N#Cc1cccc(NC(=O)CSc2ccc3c4c(cccc24)C(=O)c2ccccc2-3)c1,42*,-58,3,2,-3
CCCc1nc2ccc(NC(C)=O)cc2c(=O)n1Cc1ccccc1Cl,-4,-1,-2,-4,6
Cc1cc(C)nc(SCC(=O)NC(=O)c2ccccc2O)n1,39*,-6,1,-28,-2
CC(=O)c1c(C)[nH]c(C(=O)N2CCN(S(=O)(=O)c3ccc(C)cc3C)CC2)c1C,1,-10,0,-7,1
N#Cc1c(Cl)nc(N/N=C/c2ccccc2)c(Cl)c1Cl,-2,0,-2,0,-2
COc1cccc(N2C(=O)C3NN=C(C(=O)CN4C(=O)c5ccccc5C4=O)C3C2=O)c1 (stereo not given),/,/,/,/,0
Cc1cc(C)n(CC(=O)NNC(=O)CC(C)c2ccccc2)n1 (stereo not given),1,-3,73*,1,/
CC(=O)Nc1ccc(C(=O)Nc2ccc(S(=O)(=O)N3CCCCC3)cc2)cc1,-7,-4,-1,-3,0
CCn1cc(C(=O)O)c(=O)c2cc(F)c(N3CCNCC3)cc21,9,-6,2,-2,71*
Cc1ccc(N(CC(N)=O)C2SC(=O)NC2=O)cc1 (stereo not given),-2,11,1,-2,22*
COc1ccc(C(C)(C)C)cc1NC(=O)CCc1c(C)noc1C,-7,-4,0,-3,30*
SMILES,cardiac RTF act,Cardiac RTF inh,LANA DNA inh,Keap1-Nrf2 PPI,LANA-H2A inh
Cc1cc2cc(CNC(=O)c3cccs3)ccc2n1C,6,-21,0,0,78*
COc1ccc(C2=CC(c3cc(OC)c(OC)c(OC)c3)NC(=S)N2)cc1 (stereo not given),-1,-8,1,-3,20*
Cc1[nH]c(-c2ccco2)nc1C(=O)O,-7,2,1,-2,15*
CCN(C[C@H]1N[C@@](CC)(C(=O)OC)[C@H]2C(=O)N(Cc3ccccc3)C(=O)[C@@H]12)C(=O)Nc1ccc(C(F)(F)F)cc1,-5,4,-2,3,+
O=C(NCCc1nc2ccccc2[nH]1)/C(=C/c1ccco1)NC(=O)c1ccccc1Br,8,-6,0,-2,14*
Cc1ccc(CN2C(=O)CCC2C(=O)NCc2cccnc2)cc1 (stereo not given),2,-8,0,-3,18*
c1ccc2c(c1)nc(N1CCOCC1)c1c3ccccc3[nH]c21,-4,7,-1,0,2
CC(C)(C)OC(=O)NCCCCCc1nnc(SCc2c(F)cccc2Cl)o1,-6,-3,0,-1,14*
COC(=O)c1cc(NC(=O)c2ccccc2F)cc(C(=O)OC)c1,0,1,1,0,22*
CCCNS(=O)(=O)c1ccc(OCC(=O)Nc2ccc3c(c2)OCCO3)cc1,10,-4,-1,-8,7
O=C(Nc1ccc(-c2cn3ccsc3n2)cc1)C1CC1,8,-6,-2,-1,-3
COc1ccccc1-n1c(-c2cn(C)nc2C)n[nH]c1=S,6,-1,0,-7,3
CCOc1ccc(Br)cc1S(=O)(=O)NC1=NCCCCC1,0,-5,1,-2,-4
Cc1ccc2c(c1)nnn2C1CCN(S(=O)(=O)c2ccc(C(=O)N3C(C)CCCC3C)cc2)CC1 (stereo not given),1,4,-1,-4,0
COc1ccc(-c2csc3ncn(CC(=O)N4CCOCC4)c(=O)c23)cc1,0,0,1,0,16*
COc1ccc2sc(-c3ccccc3OC)c(C#CCCO)c2c1,2,-18,-3,-2,-1
C=CCn1c(O)c(N=NC(=O)CNC(=O)Cc2ccccc2)c2ccccc21,-3,-1,0,-5,-6
COc1cc(C(=O)NNC(=O)C2CC2)cc(OC)c1OC,-2,-11,0,-2,3
CN(C)CCP(=O)(c1ccccc1)c1ccccc1,5,1,0,-4,-10
O=C1CCc2cccc(O)c2N1,-6,-4,2,1,/
C=CC[C@@H](Cc1ccc(F)cc1)C(=O)OC[C@@H]1CCCN1C(=O)[C@H](CC=C)CC(=O)N(CCO)Cc1ccccc1,-5,-1,-2,3,-1
O=C(CSc1ccccc1)Nc1ccc(N2CCOCC2)cc1,-2,-3,-1,-4,0
N/C(=N\c1nc2c(c(=O)[nH]1)CCC2)Nc1ccccc1C(F)(F)F,1,17*,0,-3,0
C/C(=C\C=C(C#N)C#N)c1cc(C#N)c(N)o1,149*,-195,-30,-127,/
